Compounds with a hit are over-represented: about 1.1% of the library has one in this group of screens.
E-sel TNF inh = blocks E-selectin expression induced by TNF alpha | actives 0.71% (n = 120,000) | inhibition, % at 2 µM | HUVEC TNFa-induced E-selectin immunofluorescence, high content;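 active = inhibition above the batch mean plus 3 SD, and confirmed as a hit on visual image review, cut at about 43% in these data; inconclusive = passes the inhibition cutoff but fails visual image review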;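 note: 0% = TNF-stimulated DMSO wells and 100% = unstimulated control wells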
TNFa cytotox = HUVEC cytotoxicity counter-screen, TNF alpha stimulated | cell count reduction, % at 2 µM | HUVEC TNFalpha-stimulated, Hoechst cell count, imaging | actives 0.17% (n = 93,000);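 active = cell count reduction exceeding the screen mean by over 5 SD, scaled to untreated wells per plate, cut at about 78% in these data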;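 note: cells counted after 24 h of TNF alpha exposure following the 1 h pretreatment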
VCAM1 TNFa inh = reduces TNF alpha induced VCAM1 expression in HUVEC; HUVEC TNFa-induced VCAM-1 immunofluorescence, high-content imaging; inhibition, % at 2 µM; actives 0.48% (n = 95,000); AID 802;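 active = inhibition above the batch mean plus 3 SD, with images confirmed as a hit by eye, cut at about 37% in these data; inconclusive = inhibition above that limit but hit not confirmed in images; inactive = inhibition not above that limit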;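 note: 0% = TNF-stimulated DMSO wells and 100% = unstimulated control wells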
F-actin modifier = alters cytoskeleton assembly in HUVEC cells | HUVEC TNFa F-actin phalloidin imaging, high content | actives 0.18% (n = 91,000) | inhibition, % at 2 µM;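 active = inhibition above the batch mean plus 3 SD and confirmed as a hit by visual image inspection, cut at about 30% in these data, passing the limit was not always enough; inconclusive = above the inhibition threshold but rejected on visual inspection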
* marks the source's active call; other numbers are inactive results; ? = inconclusive; . = no result given.

SMILES	E-sel TNF inh	TNFa cytotox	VCAM1 TNFa inh	F-actin modifier
Cc1nc2ccc(NC(=O)C3CCN(S(=O)(=O)c4cccs4)CC3)cc2s1	72*	7	-15	-8
Cc1cccc(NC(=O)c2ccccn2)c1C	0	-33	5	8
Cc1nc2scc(-c3ccccc3)c2c(=O)n1N=C1C=CC(=O)C=C1	88*	.	.	.
CCOC(=O)CCc1nc2ccccc2[nH]c1=O	63*	-13	4	8
Cc1cc(C)cc(N(C(=O)CCC(=O)Nc2ccccn2)C(C(=O)NC(C)C)c2ccc(O)cc2)c1 (stereo unspecified)	8	.	.	.
C=CCn1c(COc2cccc(C)c2C)nnc1SCC(=O)N1CCN(c2ccccc2)CC1	68*	.	.	.
CCCCCCCCNC(=O)/C(C#N)=C/c1ccc(SC)cc1	5	.	.	.
COCCCn1c(SCC(=O)Nc2nc3ccccc3s2)nnc1-c1ccoc1C	-5	.	.	.
O=C(COC(=O)C1c2ccccc2Oc2ccccc21)NC1CCS(=O)(=O)C1 (stereo unspecified)	.	-18	9	72*
CC(C)C(=O)Nc1ccc(-c2nc3cccnc3o2)cc1	84*	.	.	.
COc1ccc(C(=O)C(CN2CCOCC2)c2ccccc2)cc1 (stereo unspecified)	-24	0	51*	.
O=C(CSc1nnc(CNc2ccc(F)cc2)o1)N1CCCc2ccccc21	63*	.	.	.
COc1cccc(-n2c(SC3CCOC3=O)nc3ccccc3c2=O)c1 (stereo unspecified)	96*	-16	0	3
Cc1ccc(C2(C)NC(=O)N(CCOc3ccccc3)C2=O)cc1 (stereo unspecified)	82*	4	17	23
COc1ccc(C)cc1-n1nnnc1SCC(=O)Nc1cc(C)on1	-40	.	.	.
CC1(C)NC(=O)N(CCCCOc2cccc(C(F)(F)F)c2)C1=O	-21	.	.	.
COCCOC(=O)c1[nH]c2c(c1C)C(=O)CC(c1ccccc1)C2 (stereo unspecified)	14	60	56*	22
CCSc1nc2ccccc2n1C(=O)/C=C/c1ccc(OC)c(OC)c1	100*	.	.	.
FC(F)(F)COc1ccc(-n2ccnc2)nn1	-62	.	.	.
COc1ccc(CNC(=O)CCc2c(C)nc3ncnn3c2C)cc1	.	-10	-2	-24
Cc1cc(C(=O)COC(=O)c2ccc(N)cc2)c(C)n1-c1c(C)n(C)n(-c2ccccc2)c1=O	-6	.	.	.
COC(=O)C1C(=O)C2=C(CC1C)NC(=O)CC2c1cccc(C)c1 (stereo unspecified)	9	87*	77*	-8
CCOc1ccc2nc(NC(=O)C3=NN(c4ccccc4)C(=O)CC3)sc2c1	-18	.	.	.
CCOC(=O)c1c(C)[nH]c(C(=O)OCCOc2ccccc2C)c1C	67*	.	.	.
COC(=O)C1=C(C)N(c2cccc(C)c2)C(=O)/C1=C\c1cccs1	-52	-14	8	7
SMILES	E-sel TNF inh	TNFa cytotox	VCAM1 TNFa inh	F-actin modifier
Cc1cc(C(=O)N2CCc3ccccc32)c2ccccc2n1	64*	-14	3	3
CCOc1ccc(-c2nnc3n2N=C(c2ccc(OC)cc2)CS3)cc1	.	-24	8	-19
COc1ccc(N2CCN(c3ncnc4c3cnn4-c3ccc(C)cc3C)CC2)cc1	12	-20	7	-15
CCOC(=O)C1CCCN(S(=O)(=O)c2cn(C)c(=O)n(C)c2=O)C1 (stereo unspecified)	.	79*	-24	-13
CCn1c(=O)cc(SCC(=O)N2CCN(C3CCCCC3)CC2)c2ccccc21	67*	-10	25	12
CCOC(=O)c1[nH]c(C)c(C(=O)c2cc(F)ccc2F)c1C	-9	31	83*	-15
S=C(c1ccccc1)N1CCCc2ccccc21	-23	.	.	.
O=C(NCC1CCCO1)c1cccc(N2C(=O)C3C4C=CC(C4)C3C2=O)c1 (stereo unspecified)	-4	.	-16	22
CCc1ccc(NSc2ccccc2[N+](=O)[O-])cc1	-42	18	-26	-59
COc1ccc(/C=C/C(=O)Nc2ccc(OC)nc2)cc1	-7	.	.	.
O=C1c2cccc3c([N+](=O)[O-])ccc(c23)C(=O)N1c1ccccn1	-24	43	33	-85
Clc1ccc(-c2nnc3sc(-c4ccc(Br)o4)nn23)cc1	13	-11	1	-5
Cc1csc(NC(=O)CCN2C(=O)c3ccccc3S2(=O)=O)n1	5	0	22	-5
COC(=O)c1ccc(-n2nnnc2SCC(=O)N2CCCCC2)cc1	.	100*	?	-14
CCn1c(SCC(=O)N2CCN(c3cccc(Cl)c3)CC2)nc2ccccc2c1=O	-31	-1	96*	-6
CC(OC(=O)CCN1C(=O)c2cccc([N+](=O)[O-])c2C1=O)C(=O)Nc1cc(Cl)cc(Cl)c1 (stereo unspecified)	95*	.	.	.
COc1ccc(NC(=O)c2cc(-c3ccc(OC)c(OC)c3)on2)cc1OC	80*	-12	3	20
CCn1c(SCC(=O)N2CCOCC2)nc2c(c1=O)SC(C)C2 (stereo unspecified)	6	28	-14	-23
CCCn1c(SCC(=O)N2c3ccccc3Sc3ccccc32)nc2c1c(=O)n(C)c(=O)n2C	65*	-6	1	13
CC(C)Cn1[nH]c2c3c(ccc2c1=O)C(=O)c1ccccc1C3=O	11	-18	-5	25
CC1CCN(C(=O)/C(=C/c2ccccc2Cl)c2ccccc2)CC1	-32	-7	-13	-7
NC(=O)c1c(NC(=O)Cc2cccs2)sc2c1CCC2	6	1	92*	2
O=c1c2ccccc2nnn1CSc1ncnc2ccccc12	0	54	46*	-9
CC(C)(C)n1nnnc1C(c1cccs1)N(Cc1ccc(Cl)cc1)CC1CCCO1 (stereo unspecified)	.	11	6	-15
CCOc1ccc(-c2nnn(CC#N)n2)cc1OC	9	8	8	-28
SMILES	E-sel TNF inh	TNFa cytotox	VCAM1 TNFa inh	F-actin modifier
COc1cc(C2C(C#N)=C(N)Oc3cc(C)n(CCc4ccccc4)c(=O)c32)cc2c1OCO2 (stereo unspecified)	95*	.	.	.
CCS(=O)(=O)c1ccc2oc(Nc3ccc(C(C)C)cc3)nc2c1	64*	-28	11	.
O=C(CCSc1nc(-c2ccco2)cc(C(F)(F)F)n1)Nc1ccc2c(c1)OCO2	-12	9	9	-13
CCC1=[N+](C)c2cccc3cccc(c23)N1C	2	.	.	.
COc1ccc(N(CC(=O)Nc2ccc3c(c2)OCO3)S(C)(=O)=O)c(OC)c1	64*	-10	6	-14
Cc1ccc(C2(O)CN(c3ccccc3C)C3=[N+]2CCS3)cc1 (stereo unspecified)	64*	.	.	.
Cc1ccc(CNC(=O)COC(=O)CCC(=O)c2cccs2)cc1	5	.	.	.
O=C(NNc1cccc(Cl)n1)Nc1ccccc1Cl	-12	-16	-9	-10
O=C(CSc1nc2ccccc2c(=O)n1-c1ccccc1)NCc1ccco1	10	88*	42	-27
COc1cccc(/C=C/C(=O)OCC(=O)Nc2ccc(Cl)c(S(=O)(=O)N(C)C)c2)c1	69*	.	.	.

Bioassay records from PubChem.
